# PubChem BioAssay (NCI)
# This is part of a sample that, as a whole, favours compounds with a hit. Of some 83,000 tested, about 20% had one in any assay.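 How to read the values: 0–100, growth inhibition (40 = 60% inhibited); 0, no net growth; -100 to 0, cell death (-40 = 40% of starting cells died; -100 = all dead).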 Values without a mark were called inactive. Calls of active or inactive are those of the source. The calls were made as follows: active = growth percent below 10; inactive = the rest.
# What was measured:
# Assay in all cases: NCI-60 one-dose screen, 48 h (100 = growth as untreated, 0 = no growth, -100 = all killed)
# Conditions in all cases: 10 µM unless noted
# DU-145 prostate = system: DU-145 prostate
# K-562 leukemia = system: K-562 leukemia
# MALME-3M melanoma = system: MALME-3M melanoma
# MDA-MB-231 breast = system: MDA-MB-231 breast
# RXF 393 renal = system: RXF 393 renal
# SF-268 CNS = system: SF-268 CNS
# SF-295 CNS = system: SF-295 CNS
# SF-539 CNS = system: SF-539 CNS
# UACC-257 melanoma = system: UACC-257 melanoma
# M14 melanoma = system: M14 melanoma
SMILES,growth (DU-145 prostate),growth (K-562 leukemia),growth (MALME-3M melanoma),growth (MDA-MB-231 breast),growth (RXF 393 renal),growth (SF-268 CNS),growth (SF-295 CNS),growth (SF-539 CNS),growth (UACC-257 melanoma),growth (M14 melanoma)
CS(=O)(=O)Nc1cc(-c2ccc3ncnc(Nc4ccc5c(cnn5Cc5ccc(F)cc5)c4)c3c2)cnc1Cl,62.1%,48.5%,-4.18% (active),32.9%,9.93% (active),14.9%,66.1%,27.5%,50%,36.8%
O=C(CSc1nc2ccc([N+](=O)[O-])cc2[nH]1)Nc1ccc([N+](=O)[O-])cc1,31.6%,14.3%,1.83% (active),33.3%,29%,27%,21.2%,41.5%,9.35% (active),24.5%
CCc1ncnc2c1ccn2C(C)c1ccc(OC)c(F)c1 (stereo not given),82.3%,11.5%,74.9%,56.7%,76.5%,63.2%,36%,70.6%,40%,36.3%
Cc1c(-c2ccc(O)cc2)n(Cc2ccc(OCCN3CCCCCC3)cc2)c2ccc(O)cc12,87%,-6.6% (active),69.5%,82.3%,49.9%,74.2%,99.1%,61.7%,81.6%,63.5%
CCNCCNc1cc(C2CCCCC2)c(C#N)c2nc3ccccc3n12,32.6%,-38.8% (active),-72.4% (active),-48.7% (active),-81.1% (active),22.3%,-53.5% (active),-88.8% (active),-67.2% (active),-66% (active)
N#Cc1c(-c2ccccc2)cc(-c2ccc(Nc3nc(Nc4ccc(Cl)cc4)nc(Nc4ccc(Cl)cc4)n3)cc2)nc1N,34%,32.6%,-68.1% (active),-31.2% (active),-44.5% (active),51.9%,75.5%,-53.9% (active),-12.1% (active),2% (active)
CN1C(=O)/C(=C\c2nc([P+](c3ccccc3)(c3ccccc3)c3ccccc3)c(N3CCOCC3)o2)SC1=S,100%,17.2%,-10.8% (active),54.8%,98.1%,97.3%,103%,63%,61.1%,47%
COc1cc2c(cc1OCCCN1CCN(CCCOc3cc4c(cc3OC)C(=O)N3CC(F)(F)C[C@H]3C=N4)CC1)N=C[C@@H]1CC(F)(F)CN1C2=O,16.3%,36.5%,89%,85.3%,86.2%,14.6%,30.6%,51%,85.3%,70.2%
COc1ccc(-c2nn(-c3cccc(Cl)c3)cc2-c2cc(-c3ccc(Br)cc3)nc(N)n2)cc1,107%,94.2%,102%,81.9%,111%,101%,99.1%,103%,104%,92.8%
O=C(O)CCCN1C(=O)/C(=C/c2cn(-c3ccccc3)nc2-c2ccc([N+](=O)[O-])cc2)SC1=S,58.5%,56.5%,52.1%,85.5%,86.7%,52.8%,34.8%,55.5%,84.6%,-8.74% (active)
COC(=O)c1nc(-c2ccc(C)cc2)oc1S(=O)(=O)c1cccc(OC)c1,104%,11.6%,-12.3% (active),94.1%,77%,92.8%,104%,101%,97.5%,90.4%
N#CC(C#N)N=Nc1ccc(Br)cc1,38.5%,12.5%,12.1%,18.5%,87.4%,90.2%,95.7%,30.4%,10%,42.9%
C=CCn1c(SCC(=O)Nc2ccc(C(=O)/C=C/c3ccc(Cl)cc3)cc2)nnc1-c1ccc(Br)cc1,75.3%,61%,97.6%,81.2%,74.8%,73.6%,96.8%,90.3%,92.3%,89.7%
Cc1ccc(CNc2ccc3nc(CCC4CCCCC4)[nH]c3c2)cc1,71.8%,5.06% (active),22.4%,53.1%,36.2%,71.2%,61.1%,64.6%,66.8%,37.4%
COc1ccc(CN2c3ccccc3Sc3ccccc32)cc1F,14.1%,11%,32.6%,24.1%,7.16% (active),38.8%,12.4%,-6.34% (active),54.8%,-3.27% (active)
CC(C)COc1nc2c(c(=O)n(C)c(=O)n2C)n1C,111%,98%,121%,108%,126%,98.5%,112%,91.8%,67.2%,108%
CCO/C=N/C1=C(C#N)C(c2ccc(Cl)cc2)c2sc3c(F)cccc3c2O1 (stereo not given),88.2%,24.6%,71.3%,71.3%,76.9%,68.5%,52.8%,81.6%,89%,46.1%
COc1c(B(O)O)cccc1-c1nc2c(F)cc3[nH]ncc3c2c2c1CCCC2,7.77% (active),11.3%,-15.1% (active),12.4%,-45% (active),12.3%,7.58% (active),-28.3% (active),20.3%,11.3%
COc1ccc(C(C)=O)cc1S(=O)(=O)Nc1c(N)nc(SC)[nH]c1=O,107%,93%,96.4%,111%,107%,96.1%,98.1%,108%,103%,94.8%
O=C(C[C@]1(O)C(=O)Nc2ccccc21)c1cccc(C(F)(F)F)c1,99.2%,96%,83.1%,91%,101%,85.8%,96.3%,88%,99.7%,93.1%
Cn1ccc(=O)c(C(=O)Nc2nsc3ccc([N+](=O)[O-])cc23)c1,63.2%,78.3%,65.7%,47.9%,35.9%,74.9%,110%,77.6%,89.6%,46.6%
COc1ccc(F)cc1/C=C/C(=O)/C=C(/C=C/c1cc(F)ccc1OC)OB(F)F,37.9%,7.73% (active),5.69% (active),32.5%,18%,80.2%,93.8%,61.1%,48.8%,9.74% (active)
CCOc1nc(-c2ccccc2)cc2c(O)c(C(=O)N/N=C/c3ccccc3)[nH]c(=O)c12,115%,48.2%,136%,117%,119%,106%,134%,112%,101%,118%
CC(=O)n1nc(C(=O)OC(C)(C)c2ccccc2)c2ccccc21,111%,97%,105%,85.4%,92.2%,99.2%,93.1%,97.7%,89.5%,96.4%
COC(=O)c1c(C)c2n(c1C)C(=O)C(c1ccccc1)=C2,97.9%,74.8%,82.1%,60.5%,82.3%,103%,79.9%,87.6%,18.1%,86.3%
CN(C)CC1CCC(CN(C)C)C1=O (stereo not given),115%,4.34% (active),115%,117%,123%,108%,133%,109%,109%,108%
